This is a sample that favours compounds with a hit; in the whole collection about 13% have one here.
RAM inhibit – inhibitors of the yeast RAM network, primary screen, dse1pr::URA3 reporter, 5-FOA selection; 1.8% of 190,000 active; inhibition, % at 50 µM; S. cerevisiae dse1pr::URA3 reporter, 5-FOA growth OD615, 2 d; analog-sensitive cbk1-as2 kinase mutant strain;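 active = inhibition above a set limit, 3 SD over mean compound inhibition, cut at about 8.4% in these data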;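 also: 0% = DMSO-only wells with no growth and 100% = 10 µM 1-NA-PP1 full growth; inhibition rescues growth on 5-FOA so higher OD means more RAM inhibition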
WT yeast gro inh – growth inhibition of WT strain, primary screen, mitochondrial fusion inhibitor project, WT and mutant strains, chemical genetic; AID 1362, 2008; mitochondrial fusion phenotypic screen; inhibition, % at 10 µM; 2.1% of 190,000 active; in the data active = inhibition above about 58%; tested in S. cerevisiae
CHOP inh – inhibitors of CHOP promoter induction, primary screen, cell-based, unfolded protein response, luciferase reporter. CHO-K1 CHOP-promoter luciferase, tunicamycin-induced, 15-18 h. inhibition, % at 10 µM. 3.8% of 220,000 active. AID 2732, 2010;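 active = compounds that reduced the stress-induced luciferase reporter signal by more than about 70% of percent inhibition, limit read from the data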;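 also: 0% = tunicamycin plus vehicle and 100% = wells without tunicamycin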
L major viab – Leishmania major promastigote growth inhibition, primary screen; AID 1063, 2008; Leishmania major promastigotes, resazurin fluorescence viability; inhibition, % at 10 µM; 9% of 200,000 active; in the data active = inhibition above about 50%;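 also: promastigotes grown with compound for 44 hours at 28 °C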
* = called active by the depositor; . = no result shown.

SMILES	RAM inhibit	WT yeast gro inh	CHOP inh	L major viab
CCN(C(=O)Cc1c(C(=O)O)n(C)c2ccccc12)c1ccc(F)cc1	4	-10	-22	5
Cc1oc(C)c2c(=O)ccc3c(c12)OC(N)=C(C#N)C3c1ccccc1 (stereo unspecified)	1	-1	13	10
CCOc1ccc2nc(N/C(N)=N/C(=S)Nc3ccc(OC)cc3)nc(C)c2c1	1	17	17	72*
O=C(c1c[nH]c2ccccc2c1=O)N1CCCCCC1	3	-4	36	5
Cc1cccc2sc(NC(=O)C3CCN(S(=O)(=O)c4cc([N+](=O)[O-])ccc4Cl)CC3)nc12	4	-5	70*	90*
COc1ccc(CNC(=O)C2CC(=O)N(c3ccc(OCC(=O)N4C(C)CCCC4C)cc3)C2)cc1 (stereo unspecified)	2	64*	3	5
CSc1cccc(NC(=O)C(C)Sc2ccc(C)cc2)c1 (stereo unspecified)	2	16	78*	-6
COC(=O)/C(C#N)=C/c1c[nH]c2ccccc12	0	9	-29	1
Cc1sc2nc(CSc3ccccc3)nc(N3CCC(C(N)=O)CC3)c2c1C	1	25	19	70*
CN(C)C(=S)N=Nc1[nH]c2ccccc2c1O	1	2	-127	97*
Cc1cccc(OCCCCCNCCO)c1	.	17	.	99*
Cc1ccc(Sc2c(C)nn(C(=O)CNS(=O)(=O)c3ccc(F)cc3)c2C)cc1	7	-5	65	-7
Cc1ccccc1OCC(=O)Nc1nc2ccccc2[nH]1	0	.	-35	29
Cc1ccc(-c2noc(CCC(=O)NCCc3ccccc3Cl)n2)cc1	3	23	68	0
COc1cccc(S(=O)(=O)NCc2ccc(C(=O)Nc3cccc(Cl)c3)cc2)c1	4	5	71*	-1
O=C(/C=C/c1ccc([N+](=O)[O-])cc1)Nc1ncc([N+](=O)[O-])s1	1	32	94*	83*
COc1ccc(N=C(NN)c2ccc3ccccc3n2)cc1	0	23	-15	2
COc1ccc2[nH]c(=O)c(CN(Cc3cccs3)Cc3nnnn3C(C)(C)C)cc2c1	0	-3	47	99*
Clc1ccc2nc(C3CCN(Cc4ccccc4)CC3)[nH]c2c1	2	-1	-17	88*
CC(=O)c1cccc(CN2CCCC(CCC(=O)NCc3ccc(F)c(F)c3)C2)c1 (stereo unspecified)	1	-2	4	98*
CSc1ccc(S(=O)(=O)NCCOc2ccccc2C)cc1	2	5	72*	-4
CCOc1cc(-c2nc(-c3ccccc3OC)no2)cc(OCC)c1OCC	4	-3	76*	-1
CCc1ccc(NC(=S)NC2CC3CCC(C2)N3Cc2ccco2)cc1 (stereo unspecified)	0	-2	4	94*
COc1cccc(NC(=O)COC(=O)/C=C/c2ccc(Cl)cc2Cl)c1	7	6	62	-3
Cn1c(CO)cnc1SCc1ccc(Cl)cc1	2	5	-9	-2
SMILES	RAM inhibit	WT yeast gro inh	CHOP inh	L major viab
COc1ccc(NC(=O)CC2C(=O)N(c3ccc(Cl)cc3)C(=S)N2CCc2ccncc2)cc1 (stereo unspecified)	-1	.	93*	7
O=C(Nc1ccc(Cn2cccn2)cc1)c1ccc(COc2cccc(Br)c2)cc1	9.9*	41	67	4
C/C(=N\NC(=O)c1ccc(F)cc1)c1cccc(NC(=O)c2ccco2)c1	1	-1	-43	67*
CCOC(=O)c1sc(NC(=O)C2CCC2)cc1C	0	-15	-23	7
CCOC(=O)Cc1c(Sc2ccccc2)c2ccccc2n1C	4	66*	8	-1
CCOC(=O)C1CCCN(/C=C2\SC(=S)N(CC)C2=O)C1 (stereo unspecified)	.	.	1	.
C[C@H](NC(=O)NCc1ccc(F)cc1)C(=O)O	2	-8	-10	-6
CC(C)(C)NC(=O)NC(=O)COC(=O)c1ccc2c(c1)S(=O)(=O)N=C1CCCCCN12	0	4	-1	-2
CCCCCCNS(=O)(=O)c1ccc(Cl)s1	-1	18	87*	1
O=C(NC1CCCC1)C(c1ccncc1)N(CCCN1CCOCC1)C(=O)c1ccc(-c2ccccc2)[nH]1 (stereo unspecified)	0	5	-27	-2
Cc1ccc(N2CCN(CC(O)COC3CCCCC3)CC2)cc1 (stereo unspecified)	2	7	7	97*
C/C(=N\Nc1ccc(F)cc1)c1ccncc1	1	23	-10	84*
